Test results reported in PubChem BioAssay (Tox21).
Calls of active or inactive are those of the source. Calls follow the shape of the dose curve; as a rule, active = well fitted curve in the direction sought with a large enough effect in the repeat runs; inconclusive = weak or mixed curves; inactive = flat fitted curve, though single readings scatter.

assay: qHTS assay to test for compound auto fluorescence at 590 nm (red) in HEK293 cell free culture (AID 720683); conditions: cell-free medium autofluorescence, Ex540/Em590 red; series mostly up to 91.3 µM; fluorescence, % of fluorescent control: at the top concentration
Text: U.S. Tox21 Program National Center for Advancing Translational Sciences [NCATS] NIH Chemical Genomics Center [NCGC] U.S. Environmental Protection Agency [EPA] National Institutes of Environmental Health Sciences [NIEHS] National Toxicology Program [NTP] U.S. Food and Drug Administration [FDA] Tox21 Assay Overview: Compound auto fluorescence often interferes with screening of the compound library against various biological targets and signaling pathways. Some of these compounds may have fluorophoric properties. Such properties may interfere with the assay outputs resulting in false positives and/or negatives. To decrease such complications and ensure the compound activities are relevant in terms of biological response, the Tox21 10K compound library was screened for auto fluorescence. From the fluorophores used as reporter signals in our screening assays, the auto fluorescence equivalencies of compounds against three fluorophores have been evaluated: Triamterene, Fluorescein and Rose Bengal sodium for blue, green and red fluorescence, respectively. The fluorescence intensities were measured using Excitation/Emission wavelengths at 405/460nm, 485/535nm and 540/590nm for blue, green and red labels, respectively. This assay includes the red fluorescence data.
Tox21 Assay Protocol Summary: 5 uL of culture medium (DMEM containing 10% FBS) per well was dispensed into black wall/clear bottom 1536-well plates using a Multidrop Combi Dispenser (ThermoFisher Scientific, Waltham, MA). After 23 nL compound or DMSO vehicle was transferred into assay plate by a pintool work station (Kalypsys, San Diego, CA), fluorescence intensities in the assay plates were measured by an Envision (PerkinElmer, Shelton, CT) plate reader using three labels for measuring blue, green and red fluorescence at […] 460, 535 and 590nm respectively.
% is scaled to controls: 0 for no effect and ±100 for the full control effect.

| Structure (SMILES) | fluorescence, % of fluorescent control | outcome |
| --- | --- | --- |
| COc1cccc(OC)c1C(=O)N[C@@H]1C(=O)N2[C@@H]1SC(C)(C)[C@@H]2C(=O)O | 0.0082% [at 46 µM] (inactive) |  |
| COc1cc(C(=O)OC(COCCC(C)C)CN2CCOCC2)cc(OC)c1OC (stereo not given) | 0.287% [at 46 µM] (inactive) |  |
| FB(F)F | 0.0817% [at 95.7 µM] (inactive) |  |
| O=S(=O)(O)c1cccc(S(=O)(=O)O)c1 | 0.0273% (inactive) |  |
| O=S(=O)(O)c1cccc2c(S(=O)(=O)O)cccc12 | 0.117% (inactive) |  |
| CCCC(C)C(=O)OCC (stereo not given) | 0.142% (inactive) |  |
| O=C(CO)[C@@H](O)[C@H](O)[C@@H](O)CO | 0.0647% [at 46 µM] (inactive) |  |
| CCOc1ccccc1OCC | -0.0349% (inactive) |  |
| C[C@@H]1CCC[C@H](C)N1 | -0.545% [at 18.6 µM] (inactive) |  |
| CO[Si](C)(OC)c1ccccc1 | -0.213% (inactive) |  |
| NC(=O)N1c2ccccc2CC(=O)c2ccccc21 | 0.57% [at 46 µM] (inactive) |  |
| CNC(=O)Nc1ccc(Cl)c(Cl)c1 | -0.0465% (inactive) |  |
| O=C1CCCCCCCCCCCCCCO1 | 0.0238% (inactive) |  |
| CCOC(=O)C1=NOC(c2ccccc2)(c2ccccc2)C1 | -0.44% (inactive) |  |
| CCCCCCCCCCCCCCCCCCO | -0.103% [at 46 µM] (inactive) |  |
| NCCCC(N)(C(=O)O)C(F)F (stereo not given) | -0.352% [at 46 µM] (inactive) |  |
| NC(=O)Cc1cccc2ccccc12 | 0.0599% (inactive) |  |
| CC(C)C[C@@H](N)C(=O)O | 0.453% [at 46 µM] (inactive) |  |
| Cc1cc(C)c(N=Nc2c(O)c(S(=O)(=O)O)cc3cc(S(=O)(=O)O)ccc23)cc1C | 0.0378% [at 9.17 µM] (inactive) |  |
| CC12CCC(C(=O)C1=O)C2(C)C (stereo not given) | -0.0154% [at 95.7 µM] (inactive) |  |

| Structure (SMILES) | fluorescence, % of fluorescent control | outcome |
| --- | --- | --- |
| CN(C)C(=O)Oc1ccc[n+](C)c1 | -0.353% [at 46 µM] (inactive) |  |
| CCCCOC(=O)CCC(C)=O | 0.0242% (inactive) |  |
| CCCCCCCCCCOc1cc2c(=O)c(C(=O)OCC)c[nH]c2cc1OCC | 0.221% [at 46 µM] (inactive) |  |
| CC(C(=O)O)c1cccc(Oc2ccccc2)c1 (stereo not given) | -0.0434% [at 18.6 µM] (inactive) |  |
| CCC(C)(CCCC(C)C)OC(C)=O (stereo not given) | -0.315% (inactive) |  |
| CN1CC(=O)N/C1=N/C(=O)Nc1cccc(Cl)c1 |  | inactive |
| CN1C(C)(C)CC(O)CC1(C)C | 0.0049% (inactive) |  |
| OCCCCCO | -0.232% [at 95.7 µM] (inactive) |  |
| CC(C)(C)C(=O)c1ccccc1 | -0.0053% (inactive) |  |
| CCCCS(=O)(=O)N[C@@H](Cc1ccc(OCCCCC2CCNCC2)cc1)C(=O)O | -0.363% [at 46 µM] (inactive) |  |
| CCCCCCCCCCCCSC | 0.178% (inactive) |  |
| CCCCOCCOC(=O)CCCCCCCCC(=O)OCCOCCCC | -0.273% (inactive) |  |
| C=CN1CCCCCC1=O | -0.0433% (inactive) |  |
| C=C(C)C(=O)OCC1CCCO1 (stereo not given) | -0.0115% (inactive) |  |
| CC(C)C(=O)OC(=O)C(C)C | -0.197% (inactive) |  |
| CC(=O)c1cnccn1 | -0.105% [at 95.7 µM] (inactive) |  |
| CCCCN1C=CN(C)C1 | 0.0298% [at 18.6 µM] (inactive) |  |
| CCN1C=CN(C)C1C (stereo not given) | -0.0885% (inactive) |  |
| C=C(C)C(=O)OCCOCCOCCOCCOC(=O)C(=C)C | -0.353% (inactive) |  |
| CC(C)[C@H]1CC[C@@H](C)CC1=O | 0.0293% (inactive) |  |
